From PubChem BioAssay AID1497 (Sanford-Burnham Center for Chemical Genomics, 2009)
Among all 93,000 compounds or so, about 500 (0.54%) were called active. What follows is part of a selection rich in actives, with near analogues and random picks from the rest. A number with no mark means an inactive call.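 How the source made its calls: active means primary inhibition of 50% or more at 10 µM, then 40% or more on retest; inactive means the rest.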

Molecular target: Integrin beta-2 (Homo sapiens) + Integrin alpha-M (Homo sapiens) (UniProt P05107+P11215)
Sequence (P05107 whole entry, looked up, other chains not shown): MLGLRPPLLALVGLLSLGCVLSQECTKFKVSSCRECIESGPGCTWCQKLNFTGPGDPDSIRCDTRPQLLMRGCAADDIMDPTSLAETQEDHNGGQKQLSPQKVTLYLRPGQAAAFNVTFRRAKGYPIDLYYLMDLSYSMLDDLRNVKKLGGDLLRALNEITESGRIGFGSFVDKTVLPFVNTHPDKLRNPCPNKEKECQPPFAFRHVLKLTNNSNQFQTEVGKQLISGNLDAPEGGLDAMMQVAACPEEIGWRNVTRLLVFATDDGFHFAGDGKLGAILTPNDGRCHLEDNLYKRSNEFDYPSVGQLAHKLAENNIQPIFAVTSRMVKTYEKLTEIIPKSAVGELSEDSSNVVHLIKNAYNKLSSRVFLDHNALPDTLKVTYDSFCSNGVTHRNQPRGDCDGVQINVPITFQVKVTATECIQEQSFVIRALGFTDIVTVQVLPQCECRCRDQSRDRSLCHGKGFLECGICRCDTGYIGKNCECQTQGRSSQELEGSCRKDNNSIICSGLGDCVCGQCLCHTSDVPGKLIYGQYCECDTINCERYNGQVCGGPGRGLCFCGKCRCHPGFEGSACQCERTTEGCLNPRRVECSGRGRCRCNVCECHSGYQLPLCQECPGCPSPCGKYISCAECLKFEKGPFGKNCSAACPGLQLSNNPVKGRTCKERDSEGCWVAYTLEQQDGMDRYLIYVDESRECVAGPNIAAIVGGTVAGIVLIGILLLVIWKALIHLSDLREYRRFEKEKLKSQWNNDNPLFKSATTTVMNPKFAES
Assay: inhibitors of CD11b/CD18 adhesion to fibrinogen, primary screen, K562 cells, luminescence (AID 1497)
Conditions: ATPlite luminescence, at 10 µM, active compounds read high, Mn2+ added to activate the integrin

Q: For `CCOC(=O)c1csc(NC(=O)Nc2cccc(OC)c2)n1`, which inhibition is on record?
A: Its inhibition is -1.6%.

Q: `N#C/C(=C(/O)COC(=O)COc1ccc(Cl)cc1)c1nc2ccccc2[nH]1` was tested. Which inhibition did it give?
A: Its inhibition is 1.5%.

Q: With `Cc1nc2ccccc2cc1OCc1ccc(F)cc1` as the compound, how does the inhibition read?
A: Its inhibition is 98.8% (active).

Q: For `CCCN(CC1COc2ccccc2O1)C(=S)Nc1ccc(C)cc1` (stereo not given), which inhibition is on record?
A: The inhibition was 9.6%.

Q: `CCOC(=O)c1c(NC(=O)C2CCN(S(=O)(=O)c3ccc(Cl)cc3)CC2)sc2c1CCCC2` was tested. Which inhibition did it give?
A: The inhibition was -25.4%.

Q: With `Cc1nc2c(-c3ccccc3)c(C)[nH]n2c(=O)c1Cl` as the compound, how does the inhibition read?
A: Its inhibition is -1.6%.

Q: With `CCCC/C(C)=N/NC(=O)NC1CCCCC1` as the compound, how does the inhibition read?
A: The inhibition was 5.3%.

Q: How did the inhibition turn out when `CCc1nnc(NC(=O)C2CC(=O)N(c3ccc4c(c3)OCCO4)C2)s1` (stereo not given) was run?
A: Its inhibition is 12.3%.

Q: For `CN(Cc1cccs1)C(=O)Cc1c[nH]c2ccccc12`, which inhibition is on record?
A: The inhibition was -17.9%.

Q: `CC(=O)N1CCN(C(=O)c2cccc(S(=O)(=O)Nc3ccc(C)cc3)c2)CC1` was tested. Which inhibition did it give?
A: The inhibition was -4.1%.

Q: Which inhibition does the source give for `Cc1nn(-c2ccccc2)c(Cl)c1/C=C/C(=O)c1ccc(O)cc1` here?
A: Its inhibition is 25.9%.

Q: Which inhibition does the source give for `CCn1c2ccccc2c2cc(NC(=O)COC(=O)c3ccccc3Br)ccc21` here?
A: The inhibition was 2.2%.

Q: Which inhibition does the source give for `Cc1cccc(NC(=O)c2ccccc2NC(=O)C(C)(C)C)n1` here?
A: Its inhibition is -2%.

Q: With `CCn1c(SCC(=O)Nc2ccc(C)cc2)nc2nc3c(cc2c1=O)CCCC3` as the compound, how does the inhibition read?
A: The inhibition was 2.8%.

Q: Which inhibition does the source give for `CC(C)Nc1nnc(SCC(=O)/C=C2\N(C)c3ccccc3C2(C)C)s1` here?
A: The inhibition was 21.6%.

Q: How did the inhibition turn out when `Cc1ccc(S(=O)(=O)C(C#N)c2nc3ccccc3nc2N2CCCC2)cc1C` (stereo not given) was run?
A: The inhibition was 63.1% (active).

Q: Which inhibition does the source give for `Cc1cc2oc(=O)cc(CN3CCN(S(=O)(=O)c4cccs4)CC3)c2cc1C(C)C` here?
A: The inhibition was 22.2%.

Q: How did the inhibition turn out when `O=C(Nc1cccc(F)c1)c1coc(=O)c(Br)c1` was run?
A: The inhibition was -10.2%.

Q: For `COc1ccc(CCNC(=O)CSc2nc(-c3ccc(OC)c(OC)c3)ccc2C#N)cc1`, which inhibition is on record?
A: The inhibition was 18.5%.

Q: With `CCC(=O)Nc1ccc2c(c1)nc(CCN1CCN(C)CC1)n2C` as the compound, how does the inhibition read?
A: Its inhibition is 3.3%.

Q: For `N#CCOc1ccc(C2=NO[C@@H]3[C@@H]4C[C@@H]([C@H]5C(=O)N(c6ccc7c(c6)OCO7)C(=O)[C@@H]45)[C@H]23)cc1`, which inhibition is on record?
A: The inhibition was -2%.

Q: `CC(C)N1C(=O)N(c2ccccc2)C(C)(O)CC1(C)C` (stereo not given) was tested. Which inhibition did it give?
A: Its inhibition is -10.1%.

Q: Which inhibition does the source give for `COC(=O)c1ccc(C(=O)OC)c(NC(=S)N2CCN(c3cc(Cl)ccc3C)CC2)c1` here?
A: The inhibition was 5.6%.

Q: Which inhibition does the source give for `O=C(CSc1ccc2nnc(-c3ccccc3)n2n1)N1CCCc2ccccc21` here?
A: The inhibition was 29.7%.

Q: For `CCCCn1c(=O)c(CCC(=O)OCC(=O)Nc2ccc(C)c(Cl)c2)nc2ccccc21`, which inhibition is on record?
A: Its inhibition is 6.4%.

Q: How did the inhibition turn out when `COc1ccc(NC(=O)c2ccc(OC)cc2)cc1` was run?
A: Its inhibition is -5.7%.

Q: For `COc1ccc(CCNC(=O)CCn2c(=O)oc3ccccc32)cc1OC`, which inhibition is on record?
A: The inhibition was -58.2%.

Q: Which inhibition does the source give for `Cc1[nH]n(-c2cccc(Cl)c2)c(=O)c1/C=N/n1c(C)nc2ccccc2c1=O` here?
A: Its inhibition is 16.1%.

Q: For `CCc1ccc2oc(-c3ccc(N)cc3)nc2c1`, which inhibition is on record?
A: The inhibition was 62.3% (active).

Q: Which inhibition does the source give for `CC(C)CNC(=O)COC(=O)c1ccccc1OCC(=O)Nc1ccc(Br)cc1` here?
A: Its inhibition is 7.6%.

Q: How did the inhibition turn out when `O=C(NCC1CCCO1)/C(=C/c1ccc(Cl)cc1)NC(=O)c1ccccc1` (stereo not given) was run?
A: Its inhibition is 2.4%.

Q: With `CCCCc1ccc(NC(=S)N2CCCC(CO)C2)cc1` (stereo not given) as the compound, how does the inhibition read?
A: The inhibition was -5.8%.

Q: How did the inhibition turn out when `Cc1ccc(-n2nc3cc(Cl)c(NC(=O)c4ccco4)cc3n2)cc1` was run?
A: The inhibition was 3.9%.

Q: With `Cc1ccc(CSCC(N)C(=O)O)cc1` (stereo not given) as the compound, how does the inhibition read?
A: Its inhibition is -2%.

Q: Which inhibition does the source give for `Cc1ccc(-c2cc(N)on2)cc1` here?
A: The inhibition was -5.1%.

Q: How did the inhibition turn out when `COc1cc2c3c(c1)/C(=C1/SC(=S)NC1=O)C(=O)N3C(C)(C)C=C2C` was run?
A: The inhibition was 92.6%.

Q: For `CN(C(=O)c1c(Cl)cnn1C)C12CC3CC(CC(C3)C1)C2`, which inhibition is on record?
A: The inhibition was -23%.

Q: How did the inhibition turn out when `Cc1ccc(NC(=O)NC(=O)CSc2nnc(-c3ccc(OC(F)F)cc3)n2N)c(C)c1` was run?
A: The inhibition was 2.1%.

Q: For `Nc1nc(CC(=O)CSc2ccc(Cl)cc2)nc(Nc2ccc(F)cc2)n1`, which inhibition is on record?
A: Its inhibition is -3.1%.

Q: With `O=C(Cc1ccc(-c2ccccc2)cc1)NC(c1ccccc1)c1ccccc1` as the compound, how does the inhibition read?
A: Its inhibition is -18.2%.

Q: `CCN(C(=O)COC(=O)c1c(NC(C)=O)sc(C)c1C)C1CCS(=O)(=O)C1` (stereo not given) was tested. Which inhibition did it give?
A: Its inhibition is 25.9%.

Q: Which inhibition does the source give for `O=C(CCCCCNC(=O)c1ccccc1)N/N=C/c1ccccc1` here?
A: The inhibition was 9.3%.

Q: Which inhibition does the source give for `CCN(/N=C/c1ccc(N(C)C)cc1)c1nc2ccccc2[nH]1` here?
A: Its inhibition is 15%.

Q: Which inhibition does the source give for `COC(=O)c1ccc(NC(=O)CSc2nncc3ccc(OC)c(OC)c23)cc1` here?
A: Its inhibition is -5.7%.

Q: For `O=C(CC(O)(C(F)(F)F)C(F)(F)F)Nc1ccc(Cl)c(Cl)c1`, which inhibition is on record?
A: The inhibition was 89.5% (active).

Q: `COCCCNC(=O)Cn1cc(/C=C(\C#N)C(=O)N2CCN(c3ccccc3)CC2)c2ccccc21` was tested. Which inhibition did it give?
A: The inhibition was 21.8%.

Q: `COC(=O)Cc1ccc(NC(=S)NCc2ccccc2)cc1` was tested. Which inhibition did it give?
A: Its inhibition is 0.4%.

Q: For `Cc1c(C(=O)NCCN2C(=O)S/C(=C\c3cccs3)C2=O)cccc1[N+](=O)[O-]`, which inhibition is on record?
A: Its inhibition is 7%.

Q: With `Cc1ccc(S(=O)(=O)NCc2csc(C)n2)c(C)c1` as the compound, how does the inhibition read?
A: The inhibition was -9%.

Q: `COc1ccc([N+](=O)[O-])cc1NC(=O)c1ccc(N(Cc2ccccc2C)S(C)(=O)=O)cc1` was tested. Which inhibition did it give?
A: Its inhibition is 4%.

Q: With `Cc1ccc(-c2nn(-c3ccccc3)cc2C(=O)Nc2cccc(S(=O)(=O)N3CCOCC3)c2)cc1` as the compound, how does the inhibition read?
A: Its inhibition is -5.6%.

Q: For `Cc1ccc(-n2ncc3c(N4CCN(c5ccc(F)cc5)CC4)ncnc32)c(C)c1`, which inhibition is on record?
A: The inhibition was 39.7%.

Q: Which inhibition does the source give for `Nc1nnc(SCC(=O)Nc2ccc3nc(SCC(=O)Nc4ccccc4)sc3c2)s1` here?
A: The inhibition was 74%.

Q: Which inhibition does the source give for `Cc1ccc(NC(=S)N2CCN(c3ncccn3)CC2)cc1C` here?
A: Its inhibition is -4.4%.

Q: Which inhibition does the source give for `Cc1ccc(NC(=S)NC(=O)/C=C/c2ccc(Cl)cc2)cc1` here?
A: The inhibition was 7.2%.

Q: For `N/C(=N\OC(=O)Nc1ccc(Cl)c(Cl)c1)c1ncc(C(F)(F)F)cc1Cl`, which inhibition is on record?
A: Its inhibition is -4.4%.

Q: `CCCn1c(SCC(=O)Nc2ccc(C)c(S(=O)(=O)N3CCOCC3)c2)n[nH]c1=O` was tested. Which inhibition did it give?
A: Its inhibition is -10.9%.

Q: With `O=C(Nc1ccccc1)c1ccccc1NC(=O)C(F)(F)F` as the compound, how does the inhibition read?
A: The inhibition was 77.1% (active).

Q: How did the inhibition turn out when `COc1ccc(/C=C2/C(=O)OCc3cc(OC)c(OC)cc32)c(OC)c1` was run?
A: The inhibition was 0.8%.

Q: `N#Cc1c(NC(=O)c2ccc(N3CCOCC3)c([N+](=O)[O-])c2)sc2c1CCCC2` was tested. Which inhibition did it give?
A: Its inhibition is 2.3%.

Q: Which inhibition does the source give for `O=C(COC(=O)Cc1ccc(F)cc1)Nc1cc(S(=O)(=O)N2CCOCC2)ccc1N1CCCC1` here?
A: The inhibition was -0.6%.

Q: `COc1ccc2nc(SCc3ccccc3)nc(C)c2c1` was tested. Which inhibition did it give?
A: Its inhibition is 1.5%.

Q: Which inhibition does the source give for `Cc1ccc(S(=O)(=O)C2C(=O)NC3(C)CC2c2ccccc2O3)cc1` (stereo not given) here?
A: The inhibition was 19.1%.

Q: `C=CCNC(=S)NNC(=O)COc1c(Cl)cc(Cl)cc1Cl` was tested. Which inhibition did it give?
A: Its inhibition is -6.9%.

Q: With `Cc1ccc(Nc2nc(-c3sc(NC(=O)c4ccccc4)nc3C)cs2)cc1` as the compound, how does the inhibition read?
A: Its inhibition is 16.8%.

Q: For `COc1ccc(Cl)cc1NC(=O)[C@@H]1CCCN1C(=O)c1cccs1`, which inhibition is on record?
A: The inhibition was -14.3%.

Q: How did the inhibition turn out when `C/C(=N/NC(=O)C1COc2ccccc2O1)c1ccco1` (stereo not given) was run?
A: The inhibition was 4.4%.

Q: With `COc1ccc(Cl)cc1NC(=O)CNc1ccccc1F` as the compound, how does the inhibition read?
A: The inhibition was 0.4%.

Q: `COc1ccccc1N=Cc1c(O)c2ccccc2oc1=O` was tested. Which inhibition did it give?
A: Its inhibition is 6%.

Q: How did the inhibition turn out when `Cc1nc(CNS(=O)(=O)c2ccc(Oc3ccccc3)cc2)cs1` was run?
A: Its inhibition is 91.7% (active).
